Reference: PubChem BioAssay (NCATS)
Values joined by “and” are separate entries in the source; they are usually repeats but may differ in a detail not shown here. Equal entries are not always repeated. Results filed as inconclusive are left out. Active and inactive are the calls of the source. Unless noted, calls follow the shape of the dose curve; as a rule, active = well fitted curve in the direction sought with a large enough effect; inconclusive = small, poorly fitted or top-dose-only effect, or another doubt; inactive = no such curve, though single readings can be large; an effect the other way counts as inactive or inconclusive.

Tests used:
[1] = target: Endonuclease 4 (Escherichia coli (strain K12)) (UniProt P0A6C1); test: Counterscreen for APE1 Inhibitors: qHTS Validation Assay for Inhibitors of Endonuclease IV (AID 1708)
Method in brief: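 Enzymatic AP-site incision assay using a double-stranded THF substrate labelled with TAMRA and BHQ-2; released fluorescence signals activity. Enzyme 2 nM, substrate 50 nM, 15 min compound preincubation.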

[2] = qHTS for differential inhibitors of proliferation of Plasmodium falciparum line 7G8 (AID 1815);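 also: potency is read from the fitted curve at half-maximal effect; parasite growth measured after three days of incubation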
[3] = qHTS for differential inhibitors of proliferation of Plasmodium falciparum line GB4 (AID 1816); settings: Potency: Plasmodium falciparum GB4 proliferation inhibition;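 also: potency is read from the fitted curve at half-maximal effect; parasite growth measured after 72 h incubation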
[4] = qHTS for differential inhibitors of proliferation of Plasmodium falciparum line 3D7 (AID 1876); also: potency is read from the fitted curve at half-maximal effect
[5] = qHTS for differential inhibitors of proliferation of Plasmodium falciparum line D10 (AID 1877);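 also: potency is read from the fitted curve at half-maximal effect; parasites grown with compound for 72 h before DNA staining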
[6] = qHTS for differential inhibitors of proliferation of Plasmodium falciparum line Dd2 (AID 1882); settings: Potency: Plasmodium falciparum Dd2 proliferation inhibition; also: potency is read from the fitted curve at half-maximal effect; nearly all actives have a fitted effect of over 65% in size
Method in brief: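 SYBR Green I DNA fluorescence read-out, ex 485/em 535 nm. Signals were normalized to 0.29 uM artemisinin and DMSO wells, then corrected using vehicle-only plates flanking each stack. Parasite growth ran 72 h in erythrocytes before lysis.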

[7] = qHTS for differential inhibitors of proliferation of Plasmodium falciparum line W2 (AID 1883); settings: Potency: Plasmodium falciparum W2 proliferation inhibition;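 also: potency is read from the fitted curve at half-maximal effect; parasites grown with compound for 72 h before lysis and staining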
[8] = target: ATP-dependent DNA helicase Q1 (Homo sapiens) (UniProt P46063); test: qHTS Validation Assay for Inhibitors of RecQ-Like Dna Helicase 1 (RECQ1) (AID 2353)
Chain of ATP-dependent DNA helicase Q1 (Homo sapiens) (P46063 whole entry, looked up): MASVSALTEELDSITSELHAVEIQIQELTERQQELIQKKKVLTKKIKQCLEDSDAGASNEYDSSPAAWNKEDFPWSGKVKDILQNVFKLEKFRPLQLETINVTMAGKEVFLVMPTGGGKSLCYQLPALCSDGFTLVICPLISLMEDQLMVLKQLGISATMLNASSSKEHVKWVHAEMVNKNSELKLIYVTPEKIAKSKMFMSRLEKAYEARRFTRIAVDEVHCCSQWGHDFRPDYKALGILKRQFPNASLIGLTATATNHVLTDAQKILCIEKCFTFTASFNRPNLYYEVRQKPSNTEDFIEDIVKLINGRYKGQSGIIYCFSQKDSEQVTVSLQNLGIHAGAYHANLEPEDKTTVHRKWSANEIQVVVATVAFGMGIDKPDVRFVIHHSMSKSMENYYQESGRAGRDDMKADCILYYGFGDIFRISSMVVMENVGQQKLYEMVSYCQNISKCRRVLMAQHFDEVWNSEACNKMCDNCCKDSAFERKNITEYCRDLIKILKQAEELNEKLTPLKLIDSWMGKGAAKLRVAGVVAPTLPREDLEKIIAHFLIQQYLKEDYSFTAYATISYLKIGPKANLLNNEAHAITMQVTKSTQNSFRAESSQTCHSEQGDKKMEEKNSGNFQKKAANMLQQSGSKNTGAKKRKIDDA
Method in brief: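 50 nM RECQ1T1 preincubated 15 min with compound in Tris pH 8.0 buffer with MgCl2, DTT, Tween-20 and 2.5 ug/ml poly(dI-dC); started with 200 nM TAMRA/BHQ-2 forked duplex and 2 mM ATP. Unwinding read as fluorescence (525/598 nm), two reads 2 h apart.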

[9] = Cytometric Cell-Based qHTS for Inhibitors of the mTORC1 Signaling Pathway in MEF (Tsc2-/-, p53-/-) Cells (AID 2660);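 also: Tsc2 and p53 null MEFs carrying empty vector with compound for 24 h; percent of cells above a phospho-rpS6 to PI ratio cutoff in each well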
Method in brief: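 Cells are plated, treated with compound for 24 hrs at 37 degree Celsius, then fixed, blocked and immunostained for phospho-rpS6 Ser235/236. Propidium iodide counterstain follows. Per-well % positive cells is derived from the PI-normalized phospho-S6 signal.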

[10] = High Content Imaging Cell-Based qHTS for Inhibitors of the mTORC1 Signaling Pathway in MEF (Tsc2-/-, p53-/-) Cells (AID 2666); settings: at 38.3 µM (top of the series);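 also: percent of cells scored positive for phospho-rpS6 Ser235/236 immunostaining by imaging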
Method in brief: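 Cells were plated, dosed with compound after 24 hrs, and incubated another 24 hrs at 37 degree Celsius. Fixed cells were immunostained for phospho-rpS6 Ser235/236 and counterstained, and the normalized signal was scored as % active cells against rapamycin and DMSO controls.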

[11] = High Content Imaging Cell-Based qHTS for Inhibitors of the mTORC1 Signaling Pathway in MEF Cells (AID 2667);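 also: Tsc2-/- p53-/- MEFs stably re-expressing wild-type Tsc2 exposed 24 h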
Method in brief: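 Immunofluorescence for rpS6 phosphorylation in MEFs of Tsc2-/-, p53-/- background rescued with WT Tsc2. Compound exposure lasted 24 hrs. Inhibition was scored against rapamycin-treated control wells.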

[12] = Cytometry Cell-Based qHTS for Inhibitors of the mTORC1 Signaling Pathway in MEF cells (AID 2668);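 also: Tsc2-/- p53-/- mouse embryonic fibroblasts stably re-expressing wild-type Tsc2; percent cells positive for phospho-rpS6 Ser235/236 relative to propidium iodide stain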
Method in brief: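 In MEFs grown in DMEM + 10% FBS, a 24 hrs compound exposure preceded imaging of phospho-rpS6 Ser235/236 by laser-scanning cytometry.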

[13] = Validation screen for small molecules that induce DNA re-replication in MCF 10A normal breast cells (AID 463097); also: potency is read from the fitted curve at half-maximal effect; nearly all actives have a fitted effect of over 60% in size
Method in brief: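 Following 48 hr compound incubation (37 C, 5% CO2), MCF 10A cells receive Hoechst for 40 min at 37 C. Nuclei are then scanned (excitation 405 nm, emission 500-530 nm) for total fluorescence intensity.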

[14] = target: Ubiquitin carboxyl-terminal hydrolase 2 (Homo sapiens) (UniProt O75604); test: qHTS Validation Assay for Inhibitors of Ubiquitin-specific Protease USP2a Using CHOP2 as the Reporter (AID 463106)
Chain of Ubiquitin carboxyl-terminal hydrolase 2 (Homo sapiens) (O75604 whole entry, looked up): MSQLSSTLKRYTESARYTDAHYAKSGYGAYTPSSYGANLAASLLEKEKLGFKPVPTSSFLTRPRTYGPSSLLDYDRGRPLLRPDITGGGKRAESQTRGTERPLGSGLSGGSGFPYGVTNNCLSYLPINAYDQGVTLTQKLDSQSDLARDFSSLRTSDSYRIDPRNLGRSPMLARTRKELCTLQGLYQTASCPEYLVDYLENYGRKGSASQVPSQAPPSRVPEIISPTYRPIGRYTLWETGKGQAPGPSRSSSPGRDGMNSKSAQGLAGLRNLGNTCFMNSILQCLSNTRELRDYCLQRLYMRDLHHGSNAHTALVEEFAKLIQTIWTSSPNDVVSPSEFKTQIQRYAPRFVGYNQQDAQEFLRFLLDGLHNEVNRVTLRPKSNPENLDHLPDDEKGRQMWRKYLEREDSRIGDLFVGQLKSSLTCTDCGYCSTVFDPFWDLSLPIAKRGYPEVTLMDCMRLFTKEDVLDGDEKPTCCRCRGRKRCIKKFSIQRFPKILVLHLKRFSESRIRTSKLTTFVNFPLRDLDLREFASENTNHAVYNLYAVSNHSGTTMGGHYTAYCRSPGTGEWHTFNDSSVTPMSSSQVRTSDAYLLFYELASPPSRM
Method in brief: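 10nM USP2 core + cpd, 30min RT; add 25nM Ub-CHOP2/25nM substrate; 60min RT; FI 485/531nm. Buffer Tris pH 8.0, CaCl2, BME, CHAPS. Norm. to NEM = 100% inhibition; time-zero read flags fluorescent artifacts.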

[15] = target: Tumor susceptibility gene 101 protein (Homo sapiens) (UniProt Q99816); test: qHTS Validation Assay for Iinhibitors of HIV-1 Budding by Blocking the Interaction of PTAP/TSG101 (AID 485342; calls by dose curve)
Chain of Tumor susceptibility gene 101 protein (Homo sapiens) (Q99816 whole entry, looked up, the tested form may be a part): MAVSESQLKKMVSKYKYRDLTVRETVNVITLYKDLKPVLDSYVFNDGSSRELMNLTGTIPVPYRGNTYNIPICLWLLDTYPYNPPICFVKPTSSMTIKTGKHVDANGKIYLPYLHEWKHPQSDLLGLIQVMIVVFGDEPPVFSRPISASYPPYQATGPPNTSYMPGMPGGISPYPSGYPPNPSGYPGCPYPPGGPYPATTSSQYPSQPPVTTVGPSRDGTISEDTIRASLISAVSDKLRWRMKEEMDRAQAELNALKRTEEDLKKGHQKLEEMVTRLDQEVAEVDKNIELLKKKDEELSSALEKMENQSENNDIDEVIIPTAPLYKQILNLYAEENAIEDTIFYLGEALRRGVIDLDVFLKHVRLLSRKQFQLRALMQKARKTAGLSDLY
Method in brief: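 Compound wells held the Tsg101 binding domain (10 uM) and a FITC-conjugated PTAP peptide (50 nM) in buffer at pH 7.5 containing 0.15 M NaCl and 0.01% Tween 20; polarization was recorded after 20 min, r.t.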

[16] = target: Beta-2 adrenergic receptor (Homo sapiens) (UniProt P07550); test: qHTS validation assay of beta-arrestin-biased ligands of beta2-adrenergic receptor (AID 485366)
Chain of Beta-2 adrenergic receptor (Homo sapiens) (P07550 whole entry, looked up): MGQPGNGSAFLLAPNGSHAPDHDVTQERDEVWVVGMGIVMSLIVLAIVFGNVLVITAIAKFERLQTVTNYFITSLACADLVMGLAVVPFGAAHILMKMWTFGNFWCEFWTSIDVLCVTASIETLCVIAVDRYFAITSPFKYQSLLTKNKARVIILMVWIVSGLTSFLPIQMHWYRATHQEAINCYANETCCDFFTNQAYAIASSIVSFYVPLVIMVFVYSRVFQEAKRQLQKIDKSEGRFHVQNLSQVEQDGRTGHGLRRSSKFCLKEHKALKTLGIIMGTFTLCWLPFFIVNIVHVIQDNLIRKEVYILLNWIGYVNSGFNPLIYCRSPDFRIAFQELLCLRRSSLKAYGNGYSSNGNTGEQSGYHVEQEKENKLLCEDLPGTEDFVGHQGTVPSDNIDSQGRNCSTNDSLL
Method in brief: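 Values derive from curve-fitted %Activity of a luminescent beta-arrestin recruitment reporter; compounds tested up to 46 microM on Tango cells for 18 hr at 37 degrees C, 5% CO2.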

[17] = target: Thioredoxin reductase 1, cytoplasmic (Rattus norvegicus) (UniProt O89049); test: qHTS Assay for Inhibitors of Mammalian Selenoprotein Thioredoxin Reductase 1 (TrxR1) (AID 488773); settings: Potency: inhibition;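 also: drop in NADPH fluorescence over an 8 min run after selenite addition; nearly all actives have a fitted effect of over 40% in size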
Chain of Thioredoxin reductase 1, cytoplasmic (Rattus norvegicus) (O89049 whole entry, looked up): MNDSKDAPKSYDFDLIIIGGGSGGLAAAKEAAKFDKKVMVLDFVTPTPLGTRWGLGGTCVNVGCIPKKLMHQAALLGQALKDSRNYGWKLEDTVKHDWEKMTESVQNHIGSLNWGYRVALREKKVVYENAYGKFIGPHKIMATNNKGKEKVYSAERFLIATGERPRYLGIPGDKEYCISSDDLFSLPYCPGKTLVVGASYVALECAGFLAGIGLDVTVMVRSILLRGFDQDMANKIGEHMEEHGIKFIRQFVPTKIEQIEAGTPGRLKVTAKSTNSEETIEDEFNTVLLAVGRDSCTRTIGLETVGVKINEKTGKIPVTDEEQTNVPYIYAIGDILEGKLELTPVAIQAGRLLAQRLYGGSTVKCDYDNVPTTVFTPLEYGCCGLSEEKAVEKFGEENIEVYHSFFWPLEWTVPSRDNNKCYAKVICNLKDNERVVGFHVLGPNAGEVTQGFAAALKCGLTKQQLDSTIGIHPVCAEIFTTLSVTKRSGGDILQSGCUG
Method in brief: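 Steps: enzyme (90 nM) plus NADPH (400 uM final), 5 min at ~22 deg C; compound added, 15 min; selenite (400 uM final) added; fluorescence followed for 8 min. Concentration-response curves derived from the normalized delta values.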

[18] = target: M-phase phosphoprotein 8 (Homo sapiens) (UniProt Q99549); test: qHTS Validation Assay for Inhibitors for MPP8 Chromodomain Interactions with Methylated Histone Tails (AID 488949); also: potency is read from the fitted curve at half-maximal effect; nearly all actives have a fitted effect of over 55% in size
Chain of M-phase phosphoprotein 8 (Homo sapiens) (Q99549 whole entry, looked up): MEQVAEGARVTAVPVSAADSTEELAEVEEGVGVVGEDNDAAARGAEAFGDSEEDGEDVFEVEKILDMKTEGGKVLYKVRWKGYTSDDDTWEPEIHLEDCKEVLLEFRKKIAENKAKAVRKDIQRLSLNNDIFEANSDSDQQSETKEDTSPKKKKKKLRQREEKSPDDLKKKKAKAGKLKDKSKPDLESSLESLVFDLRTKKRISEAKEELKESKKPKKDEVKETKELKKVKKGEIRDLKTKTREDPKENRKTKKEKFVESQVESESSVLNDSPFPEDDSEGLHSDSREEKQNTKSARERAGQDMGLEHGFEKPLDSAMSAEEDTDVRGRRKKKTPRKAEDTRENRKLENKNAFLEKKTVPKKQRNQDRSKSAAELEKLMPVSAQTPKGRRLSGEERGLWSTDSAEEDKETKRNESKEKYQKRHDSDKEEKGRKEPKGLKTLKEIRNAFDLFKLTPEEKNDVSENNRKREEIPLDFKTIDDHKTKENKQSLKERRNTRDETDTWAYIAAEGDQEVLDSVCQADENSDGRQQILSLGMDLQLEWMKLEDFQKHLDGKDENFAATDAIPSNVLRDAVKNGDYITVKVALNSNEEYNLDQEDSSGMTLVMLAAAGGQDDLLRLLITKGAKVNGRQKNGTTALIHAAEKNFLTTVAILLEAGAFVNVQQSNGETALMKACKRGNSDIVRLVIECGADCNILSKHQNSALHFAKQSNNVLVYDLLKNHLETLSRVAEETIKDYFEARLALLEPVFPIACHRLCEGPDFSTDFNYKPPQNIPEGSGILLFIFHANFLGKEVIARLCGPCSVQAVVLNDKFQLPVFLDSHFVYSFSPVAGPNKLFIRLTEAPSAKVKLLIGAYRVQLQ
Method in brief: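 Chemiluminescent proximity assay: histidine-tag capture via nickel acceptor beads, biotin peptide via streptavidin donor beads. Protein and peptide each at 50 nM, pH 7.4, with 30 min incubations at room temperature for complex formation, compound exposure and bead binding.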

[19] = target: Chromobox protein homolog 1 (Homo sapiens) (UniProt P83916); test: qHTS Validation Assay for Inhibitors of HP1-beta Chromodomain Interactions with Methylated Histone Tails (AID 488953); also: potency is read from the fitted curve at half-maximal effect; nearly all actives have a fitted effect of over 50% in size
Chain of Chromobox protein homolog 1 (Homo sapiens) (P83916 whole entry, looked up): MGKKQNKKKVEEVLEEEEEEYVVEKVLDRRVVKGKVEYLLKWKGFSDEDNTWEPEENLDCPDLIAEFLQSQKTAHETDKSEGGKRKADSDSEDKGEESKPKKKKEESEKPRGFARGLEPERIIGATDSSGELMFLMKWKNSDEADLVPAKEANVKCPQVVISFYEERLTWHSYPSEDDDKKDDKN
Method in brief: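 Measured as loss of AlphaScreen luminescence from streptavidin donor and nickel acceptor beads (10 ug/mL final) bridging HP1-beta and biotin-H3(1-18)K9me3, each 50 nM. Compounds met the preassembled complex for 30 min at RT.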

[20] = target: Methanococcus maripaludis chaperonin (MmCpn) (UniProt Q6LX38); test: High-Throughput Screening for Modulators of Cytosolic Chaperonin Activity: MmCpn Primary Screen (AID 488978)
Chain of Methanococcus maripaludis chaperonin (MmCpn) (Q6LX38 1-543): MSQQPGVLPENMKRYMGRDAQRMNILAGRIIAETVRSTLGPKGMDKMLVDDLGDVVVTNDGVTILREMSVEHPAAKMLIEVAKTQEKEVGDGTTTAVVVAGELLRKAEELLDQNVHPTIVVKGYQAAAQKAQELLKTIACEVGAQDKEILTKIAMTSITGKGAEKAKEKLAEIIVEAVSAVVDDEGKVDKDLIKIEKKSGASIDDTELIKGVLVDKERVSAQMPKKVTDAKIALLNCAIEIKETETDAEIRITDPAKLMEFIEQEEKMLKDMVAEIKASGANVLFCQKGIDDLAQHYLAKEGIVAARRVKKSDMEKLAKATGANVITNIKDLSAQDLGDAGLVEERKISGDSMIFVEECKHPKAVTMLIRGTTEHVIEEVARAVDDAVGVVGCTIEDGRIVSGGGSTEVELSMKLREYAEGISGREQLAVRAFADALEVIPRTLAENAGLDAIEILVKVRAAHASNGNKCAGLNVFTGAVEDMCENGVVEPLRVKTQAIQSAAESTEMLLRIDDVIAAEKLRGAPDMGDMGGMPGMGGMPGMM
Method in brief: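 HTRF readout (320 nm excitation, 590/665 nm emission) of ADP generated by 50 nM MmCpn hydrolysing 30 uM ATP during 10 min at 37C; compound preincubated 5 min RT.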

[21] = target: Transient receptor potential cation channel subfamily V member 1 (Homo sapiens) (UniProt Q8NER1); test: HTS Assay for Compounds that Act as Enhancers of the Vanilloid Receptor 1 (AID 488979)
Chain of Transient receptor potential cation channel subfamily V member 1 (Homo sapiens) (Q8NER1 whole entry, looked up): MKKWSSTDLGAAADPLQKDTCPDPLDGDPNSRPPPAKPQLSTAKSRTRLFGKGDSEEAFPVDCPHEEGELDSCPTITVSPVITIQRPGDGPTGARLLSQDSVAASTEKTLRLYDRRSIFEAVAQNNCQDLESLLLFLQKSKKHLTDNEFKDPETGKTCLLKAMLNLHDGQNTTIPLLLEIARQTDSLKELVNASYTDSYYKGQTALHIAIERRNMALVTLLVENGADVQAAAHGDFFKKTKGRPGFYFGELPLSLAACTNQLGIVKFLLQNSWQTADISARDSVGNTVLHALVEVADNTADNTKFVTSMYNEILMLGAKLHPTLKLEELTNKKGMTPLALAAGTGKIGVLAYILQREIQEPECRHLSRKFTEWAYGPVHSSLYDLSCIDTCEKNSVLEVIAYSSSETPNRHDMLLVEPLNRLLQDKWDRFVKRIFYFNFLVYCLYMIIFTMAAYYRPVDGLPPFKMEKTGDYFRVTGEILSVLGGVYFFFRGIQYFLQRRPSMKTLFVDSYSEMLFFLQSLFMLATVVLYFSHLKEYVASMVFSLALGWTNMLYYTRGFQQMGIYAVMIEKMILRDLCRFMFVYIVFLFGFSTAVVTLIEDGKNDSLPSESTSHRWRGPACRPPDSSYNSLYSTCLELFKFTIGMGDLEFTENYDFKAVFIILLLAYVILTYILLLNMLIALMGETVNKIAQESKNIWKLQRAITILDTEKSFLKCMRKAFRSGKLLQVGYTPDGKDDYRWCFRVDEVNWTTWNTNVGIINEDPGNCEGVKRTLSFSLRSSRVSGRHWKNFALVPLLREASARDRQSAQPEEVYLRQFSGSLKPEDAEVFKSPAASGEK
Method in brief: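 Calcium influx kinetics via Fluo-8 (480/520 nm) in TRPV1-expressing cells, 2000/well cultured overnight at 35.5C. Compound-alone read 3 min (agonist phase), followed by EC20 capsaicin challenge for 2 min (enhancer phase).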

Measured: Potency

N#C/C(=C\c1ccc(O)c(O)c1)C(=O)Nc1ccccc1
active: [2] 8.91 µM | [3] 14.1 µM | [4] 12.6 µM | [5] 10 µM | [6] 12.6 µM | [7] 7.94 µM | [13] 12.6 µM | [18] 12.6 µM and 10.6 µM | [19] 12.6 µM
inactive: [1] | [8] | [9] | [10] | [11] | [12] | [14] | [15] | [16] | [17] | [20] | [21]
